Sampled rows, rich in hits. Any-hit rate of the full collection: about 9.8%.
HTT ATP protect – Huntington cell model cytoprotection by ATP luminescence; 230,000 tested, 0.14% active; Potency, µM (titrated, usually from 56.4 µM), most hits filed as activators; PC12 HTT-Q103 induced, cytoprotection, ATP luminescence, 40 h; active means well fitted curve in the direction sought with a large enough effect; inconclusive means small, poorly fitted or top-dose-only effect, or another doubt; inactive means no such curve, though single readings can be large; an effect the other way counts as inactive or inconclusive; further: nearly all actives have a fitted effect of over 45% in size
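Quantitative HTS on tebufenozide-induced (100 nM) PC12 cells expressing HTTQ103 exon 1–GFP; compounds tested as a concentration series; survival measured via cellular ATP.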
HPGD inh – blocks human HPGD enzyme activity | P15428 | purified HPGD, NADH fluorescence kinetic, PGE2 substrate | Potency, µM, actives largely listed as inhibitors | 150,000 tested, 4.3% active | AID 894
Target sequence (P15428 whole entry, looked up): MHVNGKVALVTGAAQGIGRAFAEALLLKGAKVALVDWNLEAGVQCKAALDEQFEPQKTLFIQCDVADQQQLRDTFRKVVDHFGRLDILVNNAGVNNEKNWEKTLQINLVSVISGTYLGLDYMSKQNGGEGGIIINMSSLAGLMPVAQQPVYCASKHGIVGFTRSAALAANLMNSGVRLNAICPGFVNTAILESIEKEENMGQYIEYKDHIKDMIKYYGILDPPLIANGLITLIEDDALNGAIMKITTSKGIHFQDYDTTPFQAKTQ
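NADH formation kinetics: reaction with 30 uM PGE2 and 1 mM NAD+ (final), 20 nM enzyme, Tris-HCl pH 8 with Tween 20, after 15 min compound preincubation at room temperature. Fluorescence change, last versus first of five reads.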
HttQ103 aggreg – mutant huntingtin aggregation inhibition | PC12 HttQ103-GFP aggregates, Acumen cytometry, 40 h | 220,000 tested, 1.1% active | Potency, µM (series often up to 46.1 µM), actives largely listed as inhibitors | AID 1688; active means well fitted curve in the direction sought with a large enough effect; inconclusive means small, poorly fitted or top-dose-only effect, or another doubt; inactive means no such curve, though single readings can be large; an effect the other way counts as inactive or inconclusive; further: nearly all actives have a fitted effect of over 60% in size
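Aggregate formation scored by laser-scanning cytometer (488 excitation, 500–530 emission) in lysed PC12 cells expressing Q103-GFP after 100 nM tebufenozide induction; library tested in dose series, with ATPLite reagent added in the multiplex.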
CBFb RUNX1 block – CBF-beta/RUNX1 interaction disruption | Q01196+Q13951 | AlphaScreen CBFb-His/RUNX1-biotin binding, biochemical | Potency, µM (doses to about 59.8 µM), actives largely listed as inhibitors | 230,000 tested, under 10 active | AID 1477; active means well fitted curve in the direction sought with a large enough effect; inconclusive means small, poorly fitted or top-dose-only effect, or another doubt; inactive means no such curve, though single readings can be large; an effect the other way counts as inactive or inconclusive
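CBFb-His/RUNX1-biotin, 30 nM each, preincubated 20 min RT; compound 15 min RT; Ni + streptavidin beads 50 ng each, 90 min RT; AlphaScreen read.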
JMJD2E inh – JMJD2E (human) inhibition; B2RXH2; JMJD2E catalytic domain, FDH-coupled NADH fluorescence (FDH is formaldehyde dehydrogenase); Potency, µM (top dose mostly 57.1 µM), usual class: inhibitors; 230,000 tested, 1.6% active; further: nearly all actives have a fitted effect of over 50% in size
Target sequence (B2RXH2 1-337 limits assumed): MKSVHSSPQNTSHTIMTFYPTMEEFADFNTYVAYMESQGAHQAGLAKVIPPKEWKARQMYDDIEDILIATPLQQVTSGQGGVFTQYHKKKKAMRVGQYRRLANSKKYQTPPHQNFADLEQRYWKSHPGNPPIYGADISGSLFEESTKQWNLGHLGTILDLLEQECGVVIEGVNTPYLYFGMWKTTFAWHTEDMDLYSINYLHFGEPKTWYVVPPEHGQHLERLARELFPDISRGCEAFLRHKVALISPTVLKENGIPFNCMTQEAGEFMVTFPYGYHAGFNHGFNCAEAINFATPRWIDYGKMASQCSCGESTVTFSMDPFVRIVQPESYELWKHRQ
ALDH1A1 block – inhibitors of human aldehyde dehydrogenase 1A1; Potency, µM (titrated, usually from 75.3 µM), usual class: inhibitors; Purified ALDH1A1, NADH fluorescence, propionaldehyde substrate; 220,000 tested, 7.3% active; AID 1030; P00352
Hits are given with their value; ! = repeats disagree; [ ] = dose if it differs, or a comment. Unless noted, the call rests on the fitted dose curve; in most records, active means well fitted inhibition curve with a large enough effect (not every such curve was filed as active); inconclusive means small, poorly fitted or top-dose-only effect, or another doubt; inactive means no such curve, though single readings can be large or run the other way.

`Cc1occc1C(=O)Nc1nnc(C(F)(F)F)s1` gave HTT ATP protect inactive, HPGD inh inactive, HttQ103 aggreg 35.5µM, CBFb RUNX1 block inactive, JMJD2E inh inactive and ALDH1A1 block inactive.
`CC1CC(OP(O)(=S)c2ccc(N(C)C)cc2NC(=O)c2cccs2)CC(C)(C)C1` (configuration not stated) gave HTT ATP protect inactive, HttQ103 aggreg inconclusive, CBFb RUNX1 block inactive, JMJD2E inh inconclusive and ALDH1A1 block 4µM.
`CNC[C@H](O)c1ccc(OC(=O)C(C)(C)C)c(OC(=O)C(C)(C)C)c1` gave HTT ATP protect inactive, HPGD inh inactive, HttQ103 aggreg inactive, CBFb RUNX1 block inactive, JMJD2E inh inactive and ALDH1A1 block inactive.
O=C(O)c1cccc(Cl)c1 was read as HTT ATP protect inactive, HPGD inh inactive, CBFb RUNX1 block inactive and ALDH1A1 block inactive.
For Cc1o[nH]c(=O)c1CC(N)C(=O)O (configuration not stated) the results were HPGD inh inactive, CBFb RUNX1 block inactive, JMJD2E inh inactive and ALDH1A1 block inactive.
Screening C[C@H]1CO1 returned CBFb RUNX1 block inactive.
Screening O=[N+]([O-])c1ccc(N2CCNCC2)cc1NCc1ccco1 returned HPGD inh inactive, HttQ103 aggreg inactive, CBFb RUNX1 block inactive, JMJD2E inh inactive and ALDH1A1 block 28.2µM.
COc1ccc(N2C(=O)CC(N3CCC(n4c(=O)[nH]c5ccccc54)CC3)C2=O)cc1 (configuration not stated) was read as HTT ATP protect inactive[10 µM], HPGD inh inactive, HttQ103 aggreg inactive, CBFb RUNX1 block inactive, JMJD2E inh inactive and ALDH1A1 block inconclusive.
`CCC1OC2(C)C(O)C(/C=C/C=C/C=C/c3oc(=O)cc(OC)c3C)OC1(C)C2OC(C)=O` (configuration not stated) gave CBFb RUNX1 block inactive.
C[C@@H]1O[C@H](O[C@@H]2C[C@@H](O)[C@]3(CO)[C@H]4[C@H](O)C[C@]5(C)[C@@H](C6=CC(=O)OC6)CC[C@@]5(O)[C@@H]4CC[C@]3(O)C2)[C@@H](O)[C@H](O)[C@H]1O was read as HTT ATP protect inactive, HPGD inh inactive, CBFb RUNX1 block inactive, JMJD2E inh inactive and ALDH1A1 block inactive.
`N[C@@H](Cn1oc(=O)[nH]c1=O)C(=O)O` gave HTT ATP protect inactive, HPGD inh inactive, CBFb RUNX1 block inactive, JMJD2E inh 20µM and ALDH1A1 block inactive.
Screening CN1C(=O)NC(=O)[C@]2(Cc3ccccc3N3CCN(c4ccccc4)CC32)C1=O (some centres not stated) returned HTT ATP protect inactive, HPGD inh inactive, HttQ103 aggreg inactive, CBFb RUNX1 block inactive, JMJD2E inh inactive and ALDH1A1 block 25µM.
Screening Cc1occc1C(=O)Nc1ccccc1 returned CBFb RUNX1 block inactive.
For Cc1cccc(N2C(=O)NC(=O)/C(=C\c3ccc(N4CCOCC4)cc3)C2=O)c1 the results were HTT ATP protect inactive[10 µM], HttQ103 aggreg inactive[9.22 µM], CBFb RUNX1 block inactive and JMJD2E inh inconclusive.
CC1(C)N([O-])[N+](=O)C1(C)Br (configuration not stated) was read as HTT ATP protect inactive, HPGD inh 31.6µM, CBFb RUNX1 block inactive, JMJD2E inh inactive and ALDH1A1 block 11.2µM.
Screening O=C1NC(=O)[C@]2(Cc3ccccc3N3CCN(c4ccccc4)CC32)C(=O)N1Cc1ccccc1 (some centres not stated) returned HTT ATP protect inactive, HPGD inh inactive, HttQ103 aggreg inactive, CBFb RUNX1 block inactive, JMJD2E inh inactive and ALDH1A1 block 22µM.
`Clc1ccc(OCC#CCN2CCOCC2)cc1` gave HTT ATP protect inactive, HttQ103 aggreg inactive[9.22 µM], CBFb RUNX1 block inactive, JMJD2E inh inconclusive and ALDH1A1 block inconclusive.
`Cc1c(C(=O)c2ccc3ccccc3c2)c2cccc3c2n1[C@H](CN1CCOCC1)CO3` gave HTT ATP protect inconclusive, HPGD inh inactive, CBFb RUNX1 block inactive, JMJD2E inh inactive and ALDH1A1 block inactive.
For C[C@@]12CC[C@H]3[C@@H](CCC4=CC(=O)CC[C@]43C)[C@H]1CC[C@H]2C(=O)CO the results were HTT ATP protect inactive, HPGD inh inactive, HttQ103 aggreg inactive, CBFb RUNX1 block inactive, JMJD2E inh inactive and ALDH1A1 block 5µM.
`COc1cc(C(c2c(C)[nH]n(-c3ccccc3)c2=O)c2c(C)[nH]n(-c3ccccc3)c2=O)cc(OC)c1OC` gave HTT ATP protect inactive, HPGD inh inactive, HttQ103 aggreg inactive, CBFb RUNX1 block inactive, JMJD2E inh inactive and ALDH1A1 block inactive.
`CO[C@@H]([CH2][Hg])CN1C(=O)c2ccccc2S1(=O)=O.Cn1c(=O)c2nc[nH]c2n(C)c1=O` gave HTT ATP protect inactive[10 µM], HPGD inh 1.41µM and ALDH1A1 block 3.16µM.
Screening COc1ccc2c(c1)CC[C@@H]1[C@@H]2CC[C@]2(C)[C@@H](NCCCCCCN3C(=O)C=CC3=O)CC[C@@H]12 returned CBFb RUNX1 block inactive and ALDH1A1 block inactive.
CN[C@H](Cc1ccccc1)c1cccc(OC)c1O was read as HTT ATP protect inactive[10 µM], HPGD inh inactive and ALDH1A1 block inactive[13.5 µM].
For NC(Cc1cc(O)c(O)cc1O)C(=O)O (configuration not stated) the results were HPGD inh 4.47µM, JMJD2E inh 12.6µM and ALDH1A1 block 11.2µM.
For CC(=O)[O][Hg][c]1ccccc1 the results were HTT ATP protect inactive, HPGD inh 0.25µM, HttQ103 aggreg 1.6µM, CBFb RUNX1 block inactive, JMJD2E inh 2.2µM and ALDH1A1 block 0.63µM.
Screening Cc1ccc(N=C=O)cc1N=C=O returned HTT ATP protect inactive, HPGD inh inactive, CBFb RUNX1 block inconclusive and ALDH1A1 block inactive.
Screening Cc1ccc(N2C(=O)NC(=O)/C(=C\c3cc(C)n(-c4sc5c(c4C#N)CCCC5)c3C)C2=O)cc1 returned HTT ATP protect inactive[10 µM], HPGD inh 10µM, HttQ103 aggreg inactive, CBFb RUNX1 block inactive, JMJD2E inh inactive and ALDH1A1 block 0.794µM.
S=c1[nH]c2cc(Br)cnc2[nH]1 was read as HTT ATP protect inactive[10 µM], HttQ103 aggreg inactive[9.22 µM], CBFb RUNX1 block inactive, JMJD2E inh inconclusive and ALDH1A1 block 3.16µM.
Screening O=C1CN=C(c2cccs2)c2c(sc3c2CCCC3)N1 returned HTT ATP protect inactive, HPGD inh inconclusive, HttQ103 aggreg inactive, CBFb RUNX1 block inactive, JMJD2E inh inactive and ALDH1A1 block inconclusive.
CCOC(=O)c1sc(/N=C/c2c(O)n(-c3ccccc3)c(=O)[nH]c2=O)c(C#N)c1C was read as HTT ATP protect inactive, HPGD inh 25µM, HttQ103 aggreg inactive[1.84 µM], CBFb RUNX1 block inactive, JMJD2E inh inactive and ALDH1A1 block 11µM.
`CC1=C2[C@@H]3OC(=O)[C@H](C)[C@H]3CC[C@@]2(C)C=CC1=O` gave HTT ATP protect inactive.
Cc1ccc(N2C(=O)NC(=O)C3(Cc4ccccc4N4CCCC43)C2=O)cc1 (configuration not stated) was read as HTT ATP protect inactive[0.074 µM], HPGD inh inactive, HttQ103 aggreg inactive, CBFb RUNX1 block inactive, JMJD2E inh inconclusive and ALDH1A1 block inconclusive.
For CCC(C)=O the results were HTT ATP protect inactive, HPGD inh inactive, CBFb RUNX1 block inactive and ALDH1A1 block inconclusive.
N[C@H](Cc1c[nH]c2ccccc12)P(=O)(O)O was read as HTT ATP protect inactive[10 µM], HPGD inh inactive and ALDH1A1 block inactive[13.5 µM].
